EBV gp42 inh = Epstein-Barr virus gp42 inhibitors, primary screen, biochemical, uHTS, fluorescence polarization; inhibition, % (tested at 21.74 µM); Glycoprotein 42 (Epstein-Barr virus (strain AG876)), Q1HVG2; 220,000 compounds, 0.42% hits; Fluorescence polarization binding assay, mP read-out; AID 1085, 2008; in the data active = inhibition above about 50%
Target sequence (Q1HVG2 whole entry, looked up): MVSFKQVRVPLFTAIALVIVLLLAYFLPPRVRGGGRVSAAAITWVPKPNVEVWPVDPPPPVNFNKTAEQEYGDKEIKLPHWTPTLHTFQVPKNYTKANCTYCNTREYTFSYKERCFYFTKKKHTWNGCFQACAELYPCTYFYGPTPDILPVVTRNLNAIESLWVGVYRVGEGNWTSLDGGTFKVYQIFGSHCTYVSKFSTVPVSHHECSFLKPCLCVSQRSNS
PABP FP inh = PABP poly(A) RNA binding inhibitors, primary screen, biochemical, fluorescence polarization, uHTS. 290,000 compounds, 1% hits. calls only at 35 µM. Polyadenylate-binding protein 1 (Homo sapiens), P11940;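 note: calls also rest on retests at 20 µM and on dose response follow-up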
MLLE-PAM2 inh = inhibitors of PABP1 MLLE–PAM2 peptide binding, primary screen, biochemical, fluorescence polarization, FITC-PAM2, GST-MLLE; Polyadenylate-binding protein 1 (Homo sapiens), P11940; inhibition, % at 20 µM; AID 588489, 2011; 360,000 compounds, 0.36% hits; in the data active = inhibition above about 35%, passing the limit was not always enough;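 note: plate controls were DMSO wells with GST-MLLE for no effect and wells lacking GST-MLLE protein for full effect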
eIF4E-4G inh = eIF4E–eIF4G protein interaction inhibitors, primary screen, biochemical, uHTS, TR-FRET, eIF4GI fragment; inhibition, % at 21.7 µM; AID 782, 2007; Eukaryotic translation initiation factor 4E (Mus musculus) + Eukaryotic translation …; 220,000 compounds, 0.37% hits; TR-FRET eIF4E-eIF4GI(517-606) binding, 2 h;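 active = inhibition above about 30%, limit read from the data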;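 note: 0% = full FRET control wells and 100% = background wells lacking eIF4GI fragment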
eIF4H FP inh = human eIF4H binding inhibitors, primary screen, translation initiation inhibitor project, biochemical, uHTS, fluorescence polarization. Eukaryotic translation initiation factor 4H (Homo sapiens), Q15056. eIF4H fluorescence polarization binding assay. inhibition, % at 35 µM. 290,000 compounds, 0.94% hits;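 note: calls also rest on retests at 20 µM and on dose response follow-up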
Starred values were filed as active, the others as inactive; i = inactive; ? = inconclusive; · = no result given; + = active, no number; [ ] = remark or other dose. A selection: hits, their analogues and other compounds. The true share with any hit is near 1.7%. Unless noted, the rule behind the calls is not given here.

SMILES	EBV gp42 inh	PABP FP inh	MLLE-PAM2 inh	eIF4E-4G inh	eIF4H FP inh
Cn1c(=O)c2sccc2n2c(CCCC(=O)NC3CCN(Cc4ccccc4)CC3)nnc12	·	i	4	·	-7
Cc1cccc(N2CCN(C(=O)COc3cc(=O)n(C)c4ccccc34)CC2)c1C	-4	i	7	14	-7
CCC/C=N/NC(=O)c1ccccc1O	-22	i	1	-3	-4
CCc1c(C(C)S(=O)(=O)c2ccccc2)[nH]c(=O)n1CC (configuration not stated)	-8	i	40*	-2	2
O=C(CSc1nnc(-c2ccc(OC(F)F)cc2)o1)NC(=O)NCc1ccco1	-8	i	-129	6	66*
CCCSc1nc(C)c(-c2csc(C(C#N)=C3CCCC3)n2)cc1C#N	-26	+	-27	10	59*
CC12CC3(C)CC(C)(C1)CC(C(=O)NC(=S)NC(C)(C)C)(C2)C3	-17	i	43*	-5	-1
CC(=O)Nc1ccc(/C=C/c2noc(-c3ccccc3O)n2)cc1	·	i	-15	·	-1
CC(C)CN(C(=O)c1nn(C)c(=O)c2ccccc12)c1nc2ccccc2s1	-20	i	-1	-1	-2
CN(CCOC(=O)c1ccco1)Cc1ccccc1	2	i	-14	-1	7
CCCCC1(C)OC(=O)C(=Cc2ccc(N(CC)CC)cc2)C(=O)O1 (configuration not stated)	75*	?	-130	-11	?
COc1ccc(C(C#N)=Cc2ccc(OC)c(OC)c2)cc1	·	·	-1	·	·
COc1cccc2sc3ccc(NCc4ccc5c(c4)OCO5)cc3c(=O)c12	·	i	8	·	52*
O=C(N/N=C/c1cn(Cc2ccccc2)c2ccccc12)c1cc(O)cc(O)c1	·	i	-5	·	62*
CNC(=S)N/N=C/c1ccc(-c2ccc(C(=O)O)cc2)o1	-1	+	9	-2	54*
COc1ccc(/C(C)=N/N=C(\C)c2ccc(OC)cc2OC)c(OC)c1	-15	i	2	3	-5
O=C(Nc1ccc(-c2n[nH]c(=S)o2)cc1)c1ccccc1Cl	·	i	-35	·	8
COc1ccc(/C=C/C(=O)Nc2ccccc2C(F)(F)F)cc1	-4	i	-13	20	-7
O=C(Nc1cc(C(F)(F)F)cc(C(F)(F)F)c1)c1ccc(Cn2cc(C(F)(F)F)ccc2=O)cc1	7	i	-1	5	-2
CC(=O)Nc1cc(-c2nn(C)c(=O)c3ccccc23)ccc1N1CCOCC1	-8	+	-7	-1	?
COC(=O)C(C)N1C(=O)S/C(=C\c2ccc(-c3ccc(C(=O)O)cc3C)o2)C1=O (configuration not stated)	·	+	-97	·	52*
COc1ccc(CC(=O)Nc2ccc(OC)nc2)cc1	-10	i	4	4	-1
Cc1ccc[n+](-c2[nH]c(=O)sc2/C=N/NC(=O)c2ccccc2[O-])c1	53*	i	48*	0	55
Cc1ccc(S(=O)(=O)c2c(N)n(/N=C/c3ccco3)c3nc4ccccc4nc23)cc1	-2	+	-17	-4	69*
CCCCN1C(=O)C(CC(=O)NCc2ccco2)CC(C(=O)N2CCOCC2)=C1C (configuration not stated)	·	·	-10	·	·
SMILES	EBV gp42 inh	PABP FP inh	MLLE-PAM2 inh	eIF4E-4G inh	eIF4H FP inh
CC(=O)Nc1ccc(NC(=O)c2ccccc2Br)cc1	·	·	0	·	·
Cc1ccc(NC(=O)CN2C(=O)S/C(=C/c3ccc(-c4cc(C(=O)O)ccc4C)o3)C2=O)cc1C	11	+	-4	40*	38
CCc1nnc(NC(=O)Cn2nc(-c3ccccc3OC)ccc2=O)s1	5	i	2	36*	-2
Cc1ccoc1C(=O)NCc1occc1C(=O)O	-20	i	19	2	74*
CCN(CC)C(=O)COC(=O)c1cc(-c2ccc(OC)cc2)nc2ccccc12	1	i	-5	3	13
O=C(Nc1ccc(N2CCOCC2)nc1)c1ccc(F)cc1	-12	i	3	8	40*
O=C(O)c1ccc(N/N=C/c2ccc(-c3ccc(Cl)cc3Cl)o2)cc1	8	+	-5	9	76
CC1(c2ccc3noc(-c4ccccc4)c3c2)OCCO1	-19	i	-7	-2	-2
CCOc1ccc(-c2csc(NC(=O)CSCC(=O)O)n2)c2ccccc12	4	i	34	1	0
CN(Cc1cccc(Cl)c1Cl)C(=O)c1ccccc1SCC(=O)N1CCCC1	·	·	-4	·	·
N#Cc1c(N)n[nH]c1-c1cc2c([nH]1)CCCC2	-1	i	11	1	5
COc1ccc(CCNC(=O)Cn2cnc3c(cnn3-c3ccccc3Cl)c2=O)cc1OC	-5	i	4	31*[fluorescence artefact?]	-6
CCCCc1c(O)c2ccccc2n(CCCC)c1=O	0	i	8	-5	7
Cc1ccc(OCCSc2nc3ccccc3n2CC(=O)O)cc1	·	i	2	·	19
CCOc1ccc2nc(N3C(=O)C(O)=C(C(=O)c4ccco4)C3c3ccco3)sc2c1 (configuration not stated)	·	·	2	·	·
Oc1ccc(C2Nc3cccc4cccc(c34)N2)c(O)c1	-12	+	7	23	89*
Cc1cc(C)nc(N/N=C/c2ccccc2OCc2ccc(Br)cc2)n1	0	i	0	7	19
Cc1ccc(/C=c2\sc3nc(-c4ccccc4Br)nn3c2=O)o1	-2	i	-23	12	80
C/C=C/C=C/C(=O)N1CC2(CC(c3cccc(NC(=O)/C=C/C)c3)=NO2)C[C@@H]1C(N)=O (some centres not stated)	-23	i	-11	-1	2
CCCCCCn1c(=O)n2n(c1=O)C[C@]1(OC(=O)Nc3c(C)noc3C)CN(S(=O)(=O)c3ccc(C)cc3)C[C@]1(O)C2	·	·	-3	·	·
CC1CC1C(=O)OCC(=O)Nc1ccc2[nH]c(=O)[nH]c2c1 (configuration not stated)	8	+	-13	15	?
CCc1nnc(NC(=O)CCC(=O)N2CCN(CCOc3ccc(C)cc3)CC2)s1	0	i	3	-6	50*
N#C/C(=C(/O)COC(=O)CCc1ccc(S(=O)(=O)N2CCOCC2)cc1)c1nc2ccccc2[nH]1	6	+	-12	-20	81
CCn1cc(-c2n[nH]c(=S)n2-c2ccc(C)cc2Br)c(=O)c2ccc(C)nc21	-2	i	-46	5	1
COc1cccc(CC2(CO)CCCN(Cc3sc(N4CCCC4)nc3Cl)C2)c1 (configuration not stated)	11	+	28	-5	56*
COc1ccc(C2=NS(=O)(=O)N(C)C(C(=O)Nc3ccc(F)cc3F)=C2)cc1	·	i	0	·	-10
O=C1/C(=C\c2ccc(O)cc2)SC(=S)N1/N=C/c1ccc(O)cc1	-23	+	-142	0	83*
COc1ccc(NC(=O)Nc2ccc(OCc3ccccc3)cc2)cn1	·	?	66*	·	?
